Inconclusive results are not listed. Where a call stands in place of a potency, no number is given. Active and inactive are the calls of the source. Unless noted, calls come from the whole dose curve; as a rule, active = well fitted curve in the direction sought with a large enough effect; inconclusive = small, poorly fitted or top-dose-only effect, or another doubt; inactive = no such curve, though single readings can be large; an effect the other way counts as inactive or inconclusive.
Columns and labels:
[1] = qHTS Assay for Identification of Small Molecule Antagonists for NFkB Signaling Pathway (AID 895; active = well fitted inhibition curve with a large enough effect in the signal ratio, with a control signal flat, not every such curve was filed as active; the % refers to the signal ratio)
Method in brief: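 ME-180 NFkB-bla cells (beta-lactamase under NFkB response element), plated overnight, treated with compound then 10 pM TNF alpha (about EC50) for 5 hrs at 37 C. LiveBLAzer FRET read at 460/530 nm emission, 405 nm excitation.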

[2] = qHTS Assay for Identification of Small Molecule Agonists for Thrombopoietin (TPO) Signaling Pathway (AID 917); settings: TPO signaling pathway reporter cells, agonist qHTS; stimulated with TPO at its EC50; note: potency is the fitted concentration of half-maximal effect
Method in brief: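 We measured Glycoprotein IIb promoter–luciferase output in IL-3-starved Ba/F3 murine cells expressing the human TPO receptor after 24 hrs at 37 C with compounds and 26 pM TPO.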

[3] = target: Muscarinic acetylcholine receptor M1 (Rattus norvegicus) (UniProt P08482); assay: qHTS Assay for Antagonists of Acetylcholine Muscarinic M1 Receptor: Measurement of IP-One Response (AID 944); note: nearly all actives have a fitted effect of over 75% in size
Method in brief: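 Steps: plate transfected CHO-M1 cells overnight; add test compound, 10 min; add carbachol (200 nM, EC80) in stimulation buffer with LiCl; incubate 30 min; add labelled IP1 tracer and anti-IP1 antibody in lysis buffer; read HTRF after 10 min.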

[4] = target: Pyruvate kinase (Leishmania mexicana) (UniProt Q27686); assay: qHTS Validation Assay for Inhibitors of Leishmania Mexicana Pyruvate Kinase (AID 945)
Method in brief: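 An endpoint luciferase assay: 0.2 nM LmPYK E451W turns over 0.5 mM PEP with 0.1 mM ADP for 1 h at room temperature, pH 7.2, before PKLight addition. Values are normalized to DMSO-only wells.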

[5] = target: Pyruvate kinase PKM (Homo sapiens) (UniProt P14618); assay: qHTS Assay for Activators of Human Muscle Pyruvate Kinase (AID 954; active = well fitted curve in the direction sought with a large enough effect, not every such curve was filed as active)
Method in brief: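 Human PKM2 activity is measured as ATP generation, detected by luciferase-coupled luminescence. The enzyme (0.1 nM) acts on 0.5 mM PEP and 0.1 mM ADP for 1 h at ambient temperature; data are normalized to uninhibited and full-inhibition wells.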

[6] = target: Cytochrome P450 2C19 (Homo sapiens) (UniProt P33261); assay: qHTS Assay for Inhibitors and Substrates of Cytochrome P450 2C19 (AID 899); note: nearly all actives have a fitted effect of over 60% in size
Method in brief: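 Signal comes from luciferase acting on luciferin released by CYP2C19-mediated hydroxylation of Luciferin-H EGE, 10uM (KM). Assay mix: 5nM enzyme, 50mM KPO4; 60 min at 37C with NADPH regeneration. Data normalized against 57uM ketoconazole.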

Pyruvate kinase PKM (Homo sapiens), sequence (P14618 whole entry, looked up): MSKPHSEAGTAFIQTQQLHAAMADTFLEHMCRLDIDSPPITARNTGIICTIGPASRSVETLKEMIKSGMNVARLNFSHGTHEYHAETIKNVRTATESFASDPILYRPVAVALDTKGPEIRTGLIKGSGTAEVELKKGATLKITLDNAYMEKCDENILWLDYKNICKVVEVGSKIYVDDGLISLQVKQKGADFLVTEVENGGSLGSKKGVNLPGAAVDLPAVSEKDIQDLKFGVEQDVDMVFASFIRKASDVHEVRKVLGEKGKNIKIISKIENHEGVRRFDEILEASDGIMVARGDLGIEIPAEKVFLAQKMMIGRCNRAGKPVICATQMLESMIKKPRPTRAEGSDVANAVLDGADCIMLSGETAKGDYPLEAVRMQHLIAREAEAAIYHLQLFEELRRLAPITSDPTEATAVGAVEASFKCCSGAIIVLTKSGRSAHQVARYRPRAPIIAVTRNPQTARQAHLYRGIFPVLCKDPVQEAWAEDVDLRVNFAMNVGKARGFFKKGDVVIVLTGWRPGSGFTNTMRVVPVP
Cytochrome P450 2C19 (Homo sapiens), sequence (P33261 whole entry, looked up): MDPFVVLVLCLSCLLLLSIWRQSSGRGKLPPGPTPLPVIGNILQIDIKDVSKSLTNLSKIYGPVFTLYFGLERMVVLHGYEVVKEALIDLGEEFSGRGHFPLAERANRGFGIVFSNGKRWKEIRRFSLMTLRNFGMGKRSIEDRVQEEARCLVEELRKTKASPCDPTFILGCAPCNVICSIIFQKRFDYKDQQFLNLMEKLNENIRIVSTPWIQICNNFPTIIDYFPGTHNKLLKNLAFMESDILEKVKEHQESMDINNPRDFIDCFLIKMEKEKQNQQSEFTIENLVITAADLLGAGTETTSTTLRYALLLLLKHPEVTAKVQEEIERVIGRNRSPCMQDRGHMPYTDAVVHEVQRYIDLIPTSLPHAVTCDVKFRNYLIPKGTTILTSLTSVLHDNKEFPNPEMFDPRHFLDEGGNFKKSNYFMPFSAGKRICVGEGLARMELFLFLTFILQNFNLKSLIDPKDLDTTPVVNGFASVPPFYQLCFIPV
Pyruvate kinase (Leishmania mexicana), sequence (Q27686 2-499 E452W): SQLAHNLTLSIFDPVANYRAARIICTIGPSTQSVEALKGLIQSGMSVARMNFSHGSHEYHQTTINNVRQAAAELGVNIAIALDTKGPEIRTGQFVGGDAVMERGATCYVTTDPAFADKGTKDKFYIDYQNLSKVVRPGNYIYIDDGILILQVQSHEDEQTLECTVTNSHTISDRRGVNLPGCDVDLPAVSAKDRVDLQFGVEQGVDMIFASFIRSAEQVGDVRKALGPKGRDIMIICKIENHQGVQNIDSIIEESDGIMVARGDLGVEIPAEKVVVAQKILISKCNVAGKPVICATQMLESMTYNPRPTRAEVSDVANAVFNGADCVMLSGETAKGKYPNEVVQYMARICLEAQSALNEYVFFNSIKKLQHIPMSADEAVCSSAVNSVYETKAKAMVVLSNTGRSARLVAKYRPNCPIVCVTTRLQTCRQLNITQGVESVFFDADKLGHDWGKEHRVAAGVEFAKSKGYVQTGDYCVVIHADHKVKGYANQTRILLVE
Muscarinic acetylcholine receptor M1 (Rattus norvegicus), sequence (P08482 whole entry, looked up): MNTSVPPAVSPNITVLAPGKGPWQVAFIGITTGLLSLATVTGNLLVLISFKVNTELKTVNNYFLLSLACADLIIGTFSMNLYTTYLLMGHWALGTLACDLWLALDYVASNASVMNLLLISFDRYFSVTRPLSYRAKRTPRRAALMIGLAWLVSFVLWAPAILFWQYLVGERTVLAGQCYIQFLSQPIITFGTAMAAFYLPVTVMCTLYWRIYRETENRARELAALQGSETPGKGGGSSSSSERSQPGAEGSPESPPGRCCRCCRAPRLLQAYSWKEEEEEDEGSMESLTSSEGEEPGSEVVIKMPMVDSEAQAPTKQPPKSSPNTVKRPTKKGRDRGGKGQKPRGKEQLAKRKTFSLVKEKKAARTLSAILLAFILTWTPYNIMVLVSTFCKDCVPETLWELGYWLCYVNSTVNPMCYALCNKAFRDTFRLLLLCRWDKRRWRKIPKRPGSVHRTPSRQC

Row | Compound | outcome [1] | Potency [2] | outcome [3] | outcome [4] | outcome [5] | outcome [6]
1 | O=c1c2ccccc2nc2n1CCc1c-2[nH]c2ccccc12 | inactive | 316 nM (active) | inactive | inactive | inactive | 
2 | O=C(O)[C@H](Cc1c[nH]c2ccccc12)N1C(=O)c2ccccc2C1=O |  |  |  |  |  | inactive

Source: PubChem BioAssay (NCATS)
